Screens: PubChem, several laboratories
PostGolgi yeast: growth inhibition of a yeast mutant, post-Golgi transport screen; post-Golgi transport phenotypic cell assay; inhibition, % at 10 µM; 98,000 tested, 0.9% active; AID 739;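 note: yeast cells grown in 1536-well plates; yeast grown about 18 h at 30C before absorbance read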
CYP2C19 activ: activators of human cytochrome P450 2C19; recombinant CYP2C19, luciferin-H EGE luminescence; stronger effect = higher value; 0 = fully inhibited enzyme, 1 = untreated enzyme; P33261; activation factor at 5 µM; AID 1025; 96,000 tested, under 10 active;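 active = activation factor of at least 2 at 5 µM in the primary screen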
Target sequence (P33261 whole entry, looked up): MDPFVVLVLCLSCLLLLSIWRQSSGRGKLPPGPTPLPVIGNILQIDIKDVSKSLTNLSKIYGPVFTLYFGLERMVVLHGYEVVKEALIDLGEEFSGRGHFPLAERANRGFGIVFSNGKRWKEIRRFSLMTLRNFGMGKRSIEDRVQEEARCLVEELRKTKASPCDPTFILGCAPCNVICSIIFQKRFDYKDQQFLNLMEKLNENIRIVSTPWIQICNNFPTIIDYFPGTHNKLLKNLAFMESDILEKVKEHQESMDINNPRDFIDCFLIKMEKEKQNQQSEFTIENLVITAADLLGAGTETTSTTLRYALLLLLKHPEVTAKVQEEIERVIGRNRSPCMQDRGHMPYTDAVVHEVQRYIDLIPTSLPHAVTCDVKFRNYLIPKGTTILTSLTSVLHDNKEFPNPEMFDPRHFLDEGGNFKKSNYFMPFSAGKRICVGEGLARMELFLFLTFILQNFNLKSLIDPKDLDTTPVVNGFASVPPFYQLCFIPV
PostGolgi ctrl: inhibits growth of the yeast control strain | efflux-deficient yeast background strain, growth absorbance A615, 16 h | inhibition, % at 10 µM | 98,000 tested, 5% active
CYP2C19 inhib: inhibitors of human CYP2C19; CYP2C19 Supersomes, luciferin-H EGE luminescence, 30 min; inhibition, % at 5 µM; 96,000 tested, 21% active; AID 778;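 active = CYP2C19 inhibition above a set limit at 5 µM in the primary screen, cut at about 50% in these data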
CYP2C9 activ: CYP2C9 (human) activation; recombinant CYP2C9, luciferin-H conversion, luminescence; stronger effect = higher value; factor 1 = untreated enzyme, 0 = blocked; activation factor at 5 µM; 96,000 tested, 1.4% active; AID 1024;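 active = activation factor of 2 or more for CYP2C9 at a 5 µM dose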
CYP2C9 inhib: blocks human cytochrome P450 2C9. 96,000 tested, 20% active. CYP2C9 Supersomes, luciferin-H conversion, luminescence. P11712. inhibition, % at 5 µM;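 active = blocking of liver enzyme CYP2C9 beyond about 50% at 5 µM, limit read from the data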
Of the large screens only hits and unclear results are named; the others gave an inactive call. Compounds with a hit are over-represented: about 32% of the library has one in this group of screens. Cut-off read from the data, not from the text of the source, unless noted: active = inhibition above about 30%; inactive = the rest.

CCC(=O)Nc1ccc(NC(=O)C23CC4CC(CC(C4)C2)C3)cn1	none
Cc1ccc2nc(Nc3ccc4[nH]c(=O)[nH]c4c3)c(-n3nc(C)cc3C)nc2c1	PostGolgi ctrl 31
Cc1cc(NC(=O)CCSc2nc(-c3ccco3)cc(C(F)(F)F)n2)no1	none
COc1ccc(-c2cn3c4c(sc3n2)CCCC4)cc1	CYP2C19 inhib 85.7, CYP2C9 inhib 78.3
CCOc1ccccc1OCCn1ncc2ccc(OC)c(OC)c2c1=O	CYP2C19 inhib 58
Cc1ccc(-c2nn(C)c(=O)c3ccccc23)cc1S(=O)(=O)NCCO	none
CN1C(=O)c2ccccc2C(C(=O)NCC2CCCO2)C1c1c[nH]c2ccccc12 (stereo unspecified)	none
Cc1oc(-c2ccccc2F)nc1CS(=O)(=O)CC(=O)NCCN(C)C1CCCCC1	none
Cc1cc2c(cc1C)-c1nnnn1C(C)(C)C2	CYP2C19 inhib 59.4
Cc1ccccc1-n1c(=O)cc(N2CCc3ccccc32)[nH]c1=O	none
CN(C(=O)CCN1C(=O)C(C)(C)Nc2ccccc21)c1ccccc1	CYP2C19 inhib 76
COc1ccc2c(c1OC)C(=O)NC(C)=C(C(=O)OC(C)(C)C)C2O (stereo unspecified)	CYP2C19 inhib 80.9, CYP2C9 inhib 55.5
Cc1cccc(/C(N)=N/OC(=O)N2c3ccccc3Sc3ccccc32)c1	CYP2C9 inhib 54
C/C(N)=C(/C#N)C(=O)COC(=O)c1ccc(C)c(S(=O)(=O)N2CCCCC2)c1	CYP2C19 inhib 81, CYP2C9 inhib 62
COc1cccc(C(=O)/C=C/c2ccc(SC)cc2)c1	CYP2C19 inhib 92
CN(C(=O)c1cccs1)c1ccccc1C(=O)O	none
Cc1cc(/C=N\O)c(C)n1-c1ccncc1	none
Cc1ccc(CCNC(=O)C2CCC(=O)N2C(C)C)cc1 (stereo unspecified)	none
CC(=O)NC12CC3CC(C)(C1)CC(NC(C)=O)(C3)C2	none
O=C1c2ccccc2NC2(CCCCC2)N1c1ccc(O)cc1	CYP2C9 inhib 56
O=C(CCCC(=O)OCC1CCCO1)OCC1CCCO1 (stereo unspecified)	none
CCN(CCCNC(=O)C1CCN(S(=O)(=O)N2CCC3(CC2)OCCO3)CC1)c1ccccc1	CYP2C19 inhib 52.8
O=C1NCCN1C(=O)c1ccco1	none
CCn1c(SCC(=O)N2CCCc3ccccc32)nc2c1c(=O)n(C)c(=O)n2C	none
COc1ccccc1OC(C)C(=O)Nc1nc(-c2ccc(S(=O)(=O)N3CCOCC3)cc2)cs1 (stereo unspecified)	CYP2C9 inhib 93
CS(=O)(=O)N1CCN(c2ccccc2NC(=O)c2ccco2)CC1	none
Cc1cc(=O)oc(C)c1C(=O)Nc1c(C)n(C)n(-c2ccccc2)c1=O	none
COCCOC(=O)C(C#N)c1nc2ccccc2nc1N1CCN(Cc2ccccc2)CC1 (stereo unspecified)	CYP2C19 inhib 80, CYP2C9 inhib 91
CC(C)(C)c1nn(-c2ccccc2)c2[nH]c(=O)c(CNCc3ccco3)cc12	CYP2C9 inhib 62.1
COc1ccc(C(=O)NNC(=S)NC(=O)c2cc(-c3ccccc3)nc3ccccc23)cc1	none
COc1ccccc1N1CCN(C(=O)CSc2nc3ccccc3o2)CC1	PostGolgi yeast 33.5, CYP2C19 inhib 64.2
O=C1/C(=C/c2cccs2)N=C(c2cccs2)N1Nc1ccccc1	CYP2C9 inhib 92.8
CCC(Sc1nc2cc3c(cc2c(=O)n1Cc1ccco1)OCO3)C(=O)NCCOC (stereo unspecified)	PostGolgi ctrl 31.0
Cc1ccccc1-c1nc2sc3c(c2c(=O)n1N)CCCC3	none
COc1ccc(Cn2cc(F)c(=O)n(CCC(C)C)c2=O)cc1[N+](=O)[O-]	none
CCOC(=O)C(C)Oc1c(Br)cc(C2NC(=O)NC(C)=C2C(C)=O)cc1OCC (stereo unspecified)	CYP2C19 inhib 57.9, CYP2C9 inhib 55.1
Cc1ccc(CN2C(=O)/C(=C3\SC(N4CCOCC4)=NC3=O)c3cc(Br)ccc32)cc1	none (no result: PostGolgi yeast, PostGolgi ctrl)
CC(C)NC(=O)c1ccc2c(=O)n(C3CCCC3)c(=S)[nH]c2c1	none
COc1cc(C(O)P(=O)(OCC(C)C)OCC(C)C)cc(OC)c1OC (stereo unspecified)	none
O=C(NCc1ccco1)c1cnn2c1NC(c1ccc(Br)cc1)CC2C(F)(F)F (stereo unspecified)	PostGolgi ctrl 38, CYP2C19 inhib 66, CYP2C9 inhib 87
COc1cccc(NC(=O)c2cc(-c3cccnc3)nc3c(Cl)cccc23)c1	CYP2C9 inhib 77
CC1CCc2nc(NC(=O)c3ccco3)sc2C1 (stereo unspecified)	CYP2C19 inhib 66, CYP2C9 inhib 56
Cc1nn(-c2ccccc2)c2sc(C(=O)N3CCCCC3)cc12	none
Clc1ccccc1Cn1nnc(-c2cccs2)n1	none
CCOc1cccc(C(=O)Nc2nc(-c3ccc(S(=O)(=O)N4CCOCC4)cc3)cs2)c1	CYP2C9 inhib 65
Oc1c(-c2cc(-c3ccco3)[nH]n2)ccc2ccccc12	CYP2C9 inhib 74
CCOC(=O)c1cc(C)n(Cc2ccc(OCC)c(OC)c2)c1C	CYP2C9 inhib 59.4
CCOCCCNC(=O)c1ccccc1Br	none
FC(F)(F)c1ccccc1NC(=S)N1CCN(c2ncccn2)CC1	none
CCOC(=O)Cc1c(C)nc2c(-c3ccccc3)c[nH]n2c1=O	none
COc1ccc(CNC(=O)C(=O)NCC2CCCO2)cc1 (stereo unspecified)	none
CCc1c(C)nc(N)n2c(SCC(=O)N3CCCc4ccccc43)nnc12	none
COc1ccc(OC)c(NC(=O)c2ccc(CN(c3cc(Cl)ccc3C)S(=O)(=O)c3ccccc3)cc2)c1	none
CC(Sc1nnc(CNc2cccc3ccccc23)n1-c1ccccc1)C(=O)N/N=C/c1ccco1 (stereo unspecified)	none
Cc1cc(/C=N/n2cnnc2)c(C)n1-c1ccc(OCc2ccc(Cl)cc2Cl)cc1	PostGolgi ctrl 96
COCCN1Cc2cccc(C(=O)NCc3cccnc3)c2C1=O	CYP2C19 inhib 78
O=C(CCCl)Nc1cc(SCCO)cc([N+](=O)[O-])c1	none
Cc1onc(-c2ccccc2Cl)c1C(=O)OCC(=O)Nc1ccc2c(c1)OCO2	CYP2C19 inhib 99, CYP2C9 inhib 88
Cn1c(=O)[nH]c(=O)c2c1nc(N1CCOCC1)n2CCCSc1ncccn1	none
Cc1cc(Nc2nnnn2-c2ccccc2)n(-c2ccccc2)n1	none
O=S(=O)(Nc1ccc2c(c1)CCC2)c1cccs1	CYP2C19 inhib 99, CYP2C9 inhib 83
CCC(C)n1c(SCC(=O)Nc2cc(C)on2)nc2ccccc2c1=O (stereo unspecified)	CYP2C19 inhib 62, CYP2C9 inhib 52
Nc1ncnc2nc(SCc3ccccc3)[nH]c12	CYP2C19 inhib 70
Cc1ccc(S(=O)(=O)NCC(=O)N(CC(=O)NCC2CCCO2)C2CCCC2)cc1 (stereo unspecified)	none
O=C(O)COc1ccccc1C1C2C(=O)N(c3ccccc3)C(=O)C2ON1c1ccccc1 (stereo unspecified)	none
Cc1ccc(-c2nc3sc4c(N)ncnc4c3c3c2CCCC3)cc1	none
CCSc1nc2cc(C(=O)OC)ccc2c(=O)n1CC	none (no result: CYP2C19 activ, CYP2C19 inhib, CYP2C9 activ, CYP2C9 inhib)
Cc1cccc(-c2c3c(=O)n(C)c(=O)n(C)c3cn2-c2ccccc2O)c1	CYP2C9 inhib 71
